# Experimental data as given in PubChem BioAssay (NCATS).
# Results filed as inconclusive are left out. A number with no mark means an inactive call. Active and inactive are the calls of the source. The call rests on the fitted dose curve; in most records, active means well fitted cell-killing curve with a large enough effect; inconclusive means small, poorly fitted or top-dose-only effect; inactive means flat fitted curve, though single readings scatter.
# Assay: Cell Viability - LYMP2-008 (AID 980); further: nearly all actives have a fitted effect of over 60% in size
# Conditions: LYMP2-008 lymphoblastoid cell viability, qHTS; series mostly up to 92.2 µM; activity change, negative = cytotoxicity: at the top concentration
# In short: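 Human lymphoblastoid cells (2500/well) were plated, held 5 hr at 37 C, then exposed to compounds for 24 hr at 37 C in complete medium. Intracellular ATP was read by CellTiter-Glo luminescence; AC50 from Hill-fitted concentration-response.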
# On the % scale 0 is the no-effect control and ±100 the full control effect; potency means the concentration at half of the fitted maximal effect.
SMILES,Potency,"activity change, negative = cytotoxicity [%]"
Cc1cc(Nc2ccc(O)cc2)ccc1N,50.1 µM (active),–
CN(C)c1ccc(C2(c3ccc(N(C)C)cc3)OC(=O)c3cc(N(C)C)ccc32)cc1,–,-5.66
CO[C@H]1/C=C/O[C@@]2(C)Oc3c(C)c(O)c4c(O)c(c5c(c4c3C2=O)NC2(CCN(CC(C)C)CC2)N=5)=NC(=O)/C(C)=C\C=C\[C@H](C)[C@H](O)[C@@H](C)[C@@H](O)[C@@H](C)[C@H](OC(C)=O)[C@@H]1C,–,-21.5
O=C(OCC(COC(=O)c1ccccc1)(COC(=O)c1ccccc1)COC(=O)c1ccccc1)c1ccccc1,–,-3.41
CC(=O)Nc1ccc(C(=O)CCl)cc1,6.31 µM (active),–
Nc1ccc2cc3ccccc3cc2c1,–,-8.67
c1ccc2c(c1)-c1cccc3c1c-2cc1ccccc13,–,-9.88
O=C=Nc1ccc(Cc2ccc(N=C=O)cc2)cc1,–,4.61
O=[N+]([O-])c1cc([N+](=O)[O-])c2ccc(S(=O)(=O)O)cc2c1O,–,-9.97
Cc1cc(O)c(C(C)(C)C)cc1Sc1cc(C(C)(C)C)c(O)cc1C,31.6 µM (active),–
CCC(C)Nc1ccc(NC(C)CC)cc1 (stereo unspecified),3.98 µM (active),–
CNc1ccc(O)cc1,7.94 µM (active),–
C=CC(=O)OCCOCCOC(=O)C=C,31.6 µM (active),–
c1ccc2c(c1)ccc1cc3c(ccc4ccccc43)cc12,–,-15.8
C=C(C)c1ccccc1,–,-9.41
O=C1OC(O)C(C(Cl)Cl)=C1Cl (stereo unspecified),25.1 µM (active),–
